These results are taken from PubChem BioAssay (Tox21).

Results filed as inconclusive are left out. The source made the active and inactive calls. Calls come from the whole dose curve.
% is set by controls: 0 for no effect and ±100 for the full control effect.

This assay in a line: qHTS assay for small molecule agonists of the p53 signaling pathway - cell viability (AID 651633).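 Note: p53RE-bla HCT reporter cells with a stable beta-lactamase p53 reporter; nearly all actives have a fitted effect of over 30% in size.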 Particulars: p53RE-bla HCT-116 viability, ATP luminescence, 16 h; series mostly up to 83.3 µM; activity change, negative = cytotoxicity: at the top concentration. The gist of the method:
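Viability counter-read: CellTiter-Glo luminescence (30 min, room temperature) in the same p53RE-bla plates. These plates had been exposed to compounds for 16 h at 37 C.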
On the technique in general: In qHTS, concentration-response curves come from the screen itself.
In the case of `C=CC[N+]1([C@H]2C[C@H]3[C@@H]4CC[C@H]5C[C@H](OC(C)=O)[C@@H](N6CCCCC6)C[C@]5(C)[C@H]4CC[C@]3(C)[C@H]2OC(=O)CC)CCCCC1`, the “activity change, negative = cytotoxicity” value was -9.5% (inactive).

Take `O=C(O)Cc1sc(-c2ccccc2)nc1-c1ccc(Cl)cc1`: the Potency result was “inactive”.

For `Cc1c(Cn2ccnc2)c2ccccc2n1CCC(=O)O`, the “activity change, negative = cytotoxicity” value was 20% (inactive).

`CC[C@H](C)[C@H](N)C(=O)O`: the “activity change, negative = cytotoxicity” value was -8.63% (inactive).

Take `Nc1nc(CC(=O)O)cs1`: the “activity change, negative = cytotoxicity” value was -12.9% [at 95.3 µM] (inactive).

As for `OCC1CC2CC1C1CCC(CO)C21` (stereo not given), the “activity change, negative = cytotoxicity” value is -4.18% (inactive).

For `FC(F)(F)C(F)(F)C(F)(F)C(F)(F)C(F)(F)C(F)(F)CCI`, the “activity change, negative = cytotoxicity” value was -10.2% (inactive).

For `CCN(CCO)CCCC(C)Nc1ccnc2cc(Cl)ccc12` (stereo not given), the “activity change, negative = cytotoxicity” value is 11.7% (inactive).

Turning to `Nc1nc(N)c(-c2ccccc2)s1`, the “activity change, negative = cytotoxicity” value was 19.4% (inactive).

As to `CCC(C)N(C)C(=O)c1cc2ccccc2c(-c2ccccc2Cl)n1` (stereo not given), the “activity change, negative = cytotoxicity” value is -10.3% (inactive).

As to `NCCCOCCOCCOCCCN`, the “activity change, negative = cytotoxicity” value is 9.75% (inactive).

Regarding `Cc1ccc(C(=O)C(C)CN2CCCCC2)cc1` (stereo not given), the Potency entry is “inactive”.

Regarding `CC(C)(C)C1CCCCC1O` (stereo not given), the “activity change, negative = cytotoxicity” value is 20.9% (inactive).

Consider `CCN(CC)CCc1nc(-c2ccccc2)no1`, for which the “activity change, negative = cytotoxicity” value is -12.6% [at 39.1 µM] (inactive).

Turning to `Cc1cc(CC(=O)O)c(C)n1-c1ccc(Cl)cc1`, the “activity change, negative = cytotoxicity” value is -11% (inactive).
